# The list is not random: actives were taken first. Their share in the collection is about 14%.
# Pf growth 96h – P. falciparum growth inhibition at 96 hours; P. falciparum luciferase reporter growth, 96 h; Potency, µM (doses to about 28.7 µM), for inactives: at the highest dose activity change, negative = inhibition, actives largely listed as inhibitors; actives 6.9% (n = 320,000); also: potency is read from the fitted curve at half-maximal effect
#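 Erythrocytes infected with luciferase-expressing P. falciparum were dispensed at 2% hematocrit and 0.05% parasitemia (final), then incubated with compounds 96 hours at 37 C in 5% CO2. Luminescence after detection reagent addition reported growth.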
# HCMV antiviral – blocks human cytomegalovirus replication. activity change, negative = inhibition, % at 57.5 µM. actives 4.5% (n = 410,000). HFF cells, HCMV-luciferase reporter, 72 h; active compounds read low. AID 1259415; in the data active = activity change below about -60%; inconclusive = no clear call, values can overlap the other calls; inactive = above about -39%
#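 Human foreskin fibroblasts infected with luciferase-reporter HCMV at MOI 1 PFU/cell, compounds at two doses. Luciferase measured 72 h post infection; normalized to buffer-only basal and Salinomycin (10uM) controls.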
# HCV inh – inhibitors of hepatitis C virus infection | Huh7.5.1 HCVcc-Cre infection, luciferase reporter, 44 h | AID 651820 | actives 3.4% (n = 340,000) | Potency, µM (series often up to 41.8 µM), without a hit: at the highest dose activity change, negative = inhibition, usual class: inhibitors; also: potency is read from the fitted curve at half-maximal effect
#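 Infectious HCV cell culture screen: compound-treated cells (1,000/well, pre-plated 4 h) are infected with HCVcc-Cre at roughly 0.5 moi and grown 44 h. Infection is quantified by luciferase signal after 15 min substrate incubation at room temperature.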
# Pf growth 48h – inhibits P. falciparum growth in the first generation, 48 h; P. falciparum luciferase growth in erythrocytes, 48 h; Potency, µM (doses to about 28.7 µM), for inactives: at the top dose activity change, negative = inhibition, most hits filed as inhibitors; actives 5.9% (n = 310,000); AID 504832; also: potency is read from the fitted curve at half-maximal effect
#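 Erythrocytes infected with P. falciparum carrying an integrated firefly luciferase reporter (2% hematocrit, 0.1% parasitemia final) were exposed to compounds in RPMI 1640 with 0.5% Albumax at 37 C, 5% CO2. Growth inhibition was scored as reduced luminescence.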
# Marburg entry inh – inhibitors of Marburg virus binding or cell entry; Marburg virus pseudotyped entry inhibition, cell reporter; Potency, µM (highest dose often 37.8 µM), for the others: top-dose activity change, negative = inhibition, hits mostly inhibitors; AID 540276; actives 1.8% (n = 300,000); calls by dose curve; tested in HEK293 cells; also: potency is read from the fitted curve at half-maximal effect
# Lassa entry inh – Lassa virus entry inhibition. Lassa virus pseudotype entry inhibition, cell reporter. Potency, µM (doses to about 37.9 µM), without a hit: at the highest dose activity change, negative = inhibition, most hits filed as inhibitors. actives 1.2% (n = 300,000). AID 540256; calls by dose curve; tested in HEK293 cells; also: potency is read from the fitted curve at half-maximal effect; nearly all actives have a fitted effect of over 50% in size
# * marks the source's active call; other numbers are inactive results; ? = inconclusive; . = no result given; [ ] = another dose, or the depositor's remark. Unless noted, calls follow the shape of the dose curve; as a rule, active = well fitted inhibition curve with a large enough effect; inconclusive = small, poorly fitted or top-dose-only effect, or another doubt; inactive = no such curve, though single readings can be large or run the other way. % is scaled to controls: 0 for no effect and ±100 for the full control effect.
SMILES,Pf growth 96h,HCMV antiviral,HCV inh,Pf growth 48h,Marburg entry inh,Lassa entry inh
COc1ccc(CC(=O)Nc2ccc(-c3nnc(-c4ccccc4)o3)cc2)cc1OC,.,19,6%,-5%,20%,25%[14.3 µM]
COc1cccc(CNC(=O)N2CCC(CN3CCC(C)CC3)CC2)c1,.,12,.,.,.,-5%[46.1 µM]
CCN(CC)S(=O)(=O)c1ccc(/C=C/C(=O)NC2CCCCC2)cc1,4.7µM*,-18,-18%,?,-10%[46.1 µM],?
Cc1ccc(C(=O)c2c3ccc([N+](=O)[O-])cc3[n+]([O-])n2CCC(N)=O)cc1,0%,-20,13µM*,-21%,.,.
CN1CCN(C(=O)c2cccc(-c3cc(O)c4ncccc4c3)c2)CC1,10µM*,-21,.,10µM*,.,.
CCOC(=O)c1cccc(NC(=O)Cn2ncc3c4ccccc4n(Cc4ccccc4)c3c2=O)c1,.,-7,.,.,-3%[46.1 µM],-6%[46.1 µM]
O=C(NCCN1CCOCC1)c1ccc2ccccc2c1,57%,-30,10%,43%,?,1%
CCOC(=O)C1CCCN(C(=O)CCS(=O)(=O)c2cc3c(cc2Cl)NC(=O)CO3)C1 (stereo not drawn),.,1,.,.,.,23%[46.1 µM]
O=C(CSc1ncn(-c2ccccc2)n1)N1CCc2ccccc21,10µM*,36,-5%,21%,-2%,-5%
COc1ccccc1OCC(=O)NCC1CCCN(C(=O)c2ccccc2SC)C1 (stereo not drawn),2%,0,1%,-19%,.,.
Cc1[nH]n(-c2ccccc2)c(=O)c1-c1ccccc1,-11%,-38,-8%,?,?,7%
CN(C)C(C)(C)C#CCC(c1ccccc1)c1ccccc1,?,?,0%,9.3µM*,25%,3%
COc1ccc(-n2c(=O)c3sc4ccccc4c3n(CC(=O)NCc3ccccc3)c2=O)cc1,.,-105*,.,.,-2%[46.1 µM],-5%[46.1 µM]
Cc1cccc(C(=O)Nc2c(C(=O)NCc3ccc(Cl)cc3)sc3nc(C)cc(C)c23)c1,.,-75*,.,.,?,?
CCN(CC)C(=O)c1cccc(-c2ccc(OC)cc2)c1,.,-1,1%,?,-8%,13%
CCOC(=O)C1CCN(C(=O)c2ccc(OC)cc2OC)CC1,13µM*,27,10%,4%,14%,-16%
S=C(NCc1ccccc1)N1CCn2cccc2C1c1ccncc1 (stereo not drawn),?,39,-2%,5%,-48%[46.1 µM],12%[46.1 µM]
COC(=O)C1=C(c2ccc(Cl)c(C(F)(F)F)c2)C[C@@H]2CC[C@H]1N2C(=O)N1CCC(O)(c2ccc(Cl)cc2)CC1,.,5,10µM*,.,.,.
Cn1cc(/C=C(\NC(=O)c2ccccc2Cl)C(=O)NCCCN2CCOCC2)c2ccccc21,10µM*,-6,-11%,?,.,.
Cc1c2ccccc2c(C)c2c1ccc1ccccc12,0.66µM*,6,10µM*,0.93µM*,.,.
O=C(NCCCN1CCN(CCCNC(=O)c2cccc([N+](=O)[O-])c2)CC1)c1cccc([N+](=O)[O-])c1,?,-33,-23%,?,?,?
CCOc1ccc(CN=C(N)N=C(N)N)cc1Cl,61%,6,?,?,?,-19%
CCN(CC)C(=O)[C@H]1C[C@H](CC(=O)NCC23CC4CC(CC(C4)C2)C3)C(=O)N2CCc3c([nH]c4ccc(Cl)cc34)[C@]12C,.,-35,?,.,.,.
CCc1cccc(C)c1NS(=O)(=O)c1c(C(=O)N2CCC(C)CC2)c(C)n(C)c1C,.,-1,.,.,.,-15%[46.1 µM]
Cc1cc(Nc2ccc(C)c(F)c2)n2ncnc2n1,34%,-7,19%,1.5µM*,-1%,5%
SMILES,Pf growth 96h,HCMV antiviral,HCV inh,Pf growth 48h,Marburg entry inh,Lassa entry inh
CCN1CCN(C(=S)c2ccc(-c3ccccc3)cc2)CC1,?,-81*,4%,7%,.,.
c1cc(CNCCc2ccc3c(c2)OCO3)ccn1,12µM*,21,-6%,-8%,.,.
O=S(=O)(c1ccccc1)N1CCN(C(c2ccccc2)c2ccc(OC(F)(F)F)cc2)CC1 (stereo not drawn),2%,33,-6%,.,.,.
CCOc1ccc(NC(=O)CN2C(=O)NC(C)(c3ccc4c(c3)OCCCO4)C2=O)cc1OCC (stereo not drawn),.,-2,-26%,.,.,.
O=C(COC(=O)c1ccc2c(c1)S(=O)(=O)c1ccccc1C2=O)NC1CC1,-51%[5.75 µM],4,-1%,?,?,3%[46.1 µM]
CC1CCCCN1C(=O)c1cc2nc(-c3ccccc3)cc(-c3ccccc3)n2n1 (stereo not drawn),?,-21,11µM*,8.3µM*,?,-26%
Cc1ccc(-c2cc(C(F)F)nc(NCc3cccs3)n2)cc1,2.6µM*,28,?,11%,5%,?
CC(=O)Nc1cccc(NC(=O)CSc2cn(CC(=O)N(C(C)C)C(C)C)c3ccccc23)c1,.,-12,.,.,.,?
Cc1ccc(CN(C)c2nc(-c3cccnc3)nc3ccccc23)o1,12µM*,-21,?,?,-2%,?
O=C(CSc1nc2ccccc2s1)N1c2ccccc2Sc2ccc(Cl)cc21,5.9µM*,-9,?,?,-24%,3%
Cc1ccc(-n2c(=O)[nH]c3ncccc3c2=O)cc1,-2%,-25,13%,10%,.,.
C[C@H]1CN([C@@H](C)CO)S(=O)(=O)c2ccc(Br)cc2O[C@H]1CN(C)C(=O)c1ccccc1F,.,-5,.,.,.,.
O=C(CSc1nc2ccsc2c(=O)n1-c1ccc(Br)cc1)NCc1ccccc1,.,-7,.,.,.,15%[46.1 µM]
C=CCC[C@@H](Cc1ccc(F)cc1)C(=O)OC[C@@H](NC(=O)[C@H](CC=C)CC(=O)N(CCO)Cc1ccccc1)c1ccccc1,.,61,-27%,.,.,.
CCCCNC(=O)CSc1nc2ccccc2nc1Cc1ccccc1,.,-10,.,.,.,10%[46.1 µM]
Oc1ccc2ccccc2c1C=NNc1ccccn1,.,-98*,3.2µM*,.,5.6µM*,?
COC1=C(C(=O)c2ccccc2)C(=O)[C@@]2(CC=C(C)C)CC(C#N)C[C@@]1(CC=C(C)C)C2=O (stereo partly drawn),.,.,.,.,-16%[14.2 µM],-36%[14.3 µM]
O=C(NC1CC2CCC(C1)N2Cc1ccccc1)c1ccccc1Cl (stereo not drawn),13µM*,13,-19%,1%,.,.

# Screens as filed in PubChem BioAssay.
